In the library only some 7.9% were active in any assay of this set; here they are far more common.
HCMV antiviral: inhibitors of human cytomegalovirus; activity change, negative = inhibition, % at 57.5 µM; 4.5% of 410,000 active; HFF cells, HCMV-luciferase reporter, 72 h; active compounds read low; in the data active = activity change below about -60%; inconclusive = no clear call, values can overlap the other calls; inactive = above about -39%
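Two compound doses tested in HFFs infected with HCMV-luciferase, MOI 1 PFU/cell, 72 h at 37C. Lysate luminescence read with OneGlo; data normalized against buffer-only and 10uM Salinomycin inhibitor controls.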
FMDV inh: foot and mouth disease virus antiviral activity; FMDV antiviral cell-based qHTS; Potency, µM (titrated, usually from 57.9 µM), actives largely listed as inhibitors; 1.2% of 410,000 active; AID 1159524; calls by dose curve; tested in HEK293T cells; also: read-out not given here; nearly all actives have a fitted effect of over 45% in size
MARV entry inh: inhibitors of Marburg virus binding or cell entry; Marburg virus pseudotyped entry inhibition, cell reporter; Potency, µM (series often up to 37.8 µM), usual class: inhibitors; 1.8% of 300,000 active; AID 540276; calls by dose curve; tested in HEK293 cells
LASV entry inh: inhibitors of Lassa virus binding or cell entry; Potency, µM (series often up to 37.9 µM), usual class: inhibitors; 1.2% of 300,000 active; Lassa virus pseudotype entry inhibition, cell reporter; calls by dose curve; tested in HEK293 cells; also: nearly all actives have a fitted effect of over 50% in size
HCV inhibitor: HCV inhibition. Huh7.5.1 HCVcc-Cre infection, luciferase reporter, 44 h. Potency, µM (doses to about 41.8 µM), usual class: inhibitors. 3.4% of 340,000 active; active = well fitted inhibition curve with a large enough effect; inconclusive = small, poorly fitted or top-dose-only effect, or another doubt; inactive = no such curve, though single readings can be large or run the other way
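Seed cells (1,000/well) for 4 h; treat with compound and infect with HCVcc-Cre, moi about 0.5. Incubate 44 h, then detect luciferase activity.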
Hits are given with their value; [ ] = dose if it differs, or a comment.

Screening CCOc1ccccc1CNC(=O)c1ccc(Cn2c(=O)c3cccn3c3cccnc32)cc1 returned HCMV antiviral inactive, FMDV inh inactive and LASV entry inh inactive.
Screening CCOc1ccc(-n2c(SCC(=O)N3CCCCC3)nc3c([nH]c4ccccc43)c2=O)cc1 returned HCMV antiviral inactive, FMDV inh inactive and LASV entry inh inactive.
`COc1ccc(CN2CCN(CC3CC3)CC2CCO)c(C)c1C` (stereo not drawn) gave HCMV antiviral inactive, FMDV inh inactive and HCV inhibitor inactive.
COc1ccc(-n2c(=O)c3ccccc3n(Cc3ccccc3C)c2=O)c(OC)c1 was read as HCMV antiviral inconclusive, FMDV inh inactive, MARV entry inh inactive and LASV entry inh inactive.
`Cc1ccc(-c2nnc(Nc3ccccc3)c3ccccc23)cc1S(=O)(=O)N1CCN(C)CC1` gave HCMV antiviral inactive, FMDV inh inactive, MARV entry inh inactive and LASV entry inh inactive.
`Cc1cc(C)cc(NC(=O)CCn2c(=O)c3cccn3c3ccccc32)c1` gave HCMV antiviral inactive, FMDV inh inconclusive and HCV inhibitor 3.16µM.
`NC1(C(=O)O)CCc2cc(P(=O)(O)O)ccc21` (stereo not drawn) gave FMDV inh inactive.
COc1ccccc1C(=O)NCCC(=O)Nc1ccc(S(=O)(=O)N2C(C)CCCC2C)cc1 (stereo not drawn) was read as HCMV antiviral inactive, FMDV inh inactive and HCV inhibitor 10µM.
For Cc1ccc(-c2csc(NC(=O)c3ccc4c(=O)n5c(nc4c3)CCCCC5)n2)cc1 the results were HCMV antiviral -66.4, FMDV inh 7.94µM, MARV entry inh inconclusive, LASV entry inh inconclusive and HCV inhibitor inconclusive.
For CC(C)(C)c1ccc(NC(=O)N2CCN(c3ccc([N+](=O)[O-])cn3)CC2)cc1 the results were HCMV antiviral -93.8, FMDV inh 22.4µM, MARV entry inh inactive, LASV entry inh inconclusive and HCV inhibitor inconclusive.
Screening Cc1ccc(-n2c(SCC(=O)Nc3cccc(S(=O)(=O)NC4=NCCCCC4)c3)nc3ccccc3c2=O)cc1 returned HCMV antiviral -66.3, FMDV inh inactive, MARV entry inh inactive, LASV entry inh inactive and HCV inhibitor inconclusive.
COc1ccc(C(=O)/C=C/C(=O)N(CC(=O)NC2CCCCC2)Cc2ccc(F)cc2)c(O)c1 was read as HCMV antiviral -116, FMDV inh 7.1µM, MARV entry inh inconclusive, LASV entry inh inconclusive and HCV inhibitor inconclusive.
Oc1ccc(-c2csc(-c3cccnc3)n2)cc1O was read as HCMV antiviral inactive, FMDV inh inactive, MARV entry inh inconclusive, LASV entry inh inconclusive and HCV inhibitor inactive.
`CC[n+]1c(/C=C/C=C/c2ccc(N(C)C)cc2)sc2ccccc21` gave HCMV antiviral -110, FMDV inh inconclusive, MARV entry inh 1.8µM, LASV entry inh inconclusive and HCV inhibitor 2.8µM.
`COc1cccc2sc(N)nc12` gave HCMV antiviral inactive, FMDV inh inactive and HCV inhibitor inactive.
Screening CSc1nc(C)cc(OCCNS(=O)(=O)c2cc(C)ccc2C)n1 returned HCMV antiviral inactive, FMDV inh inactive, MARV entry inh inactive, LASV entry inh inactive and HCV inhibitor 22.4µM.
CC(C)CCNC(=O)CCn1c(=O)c2cccn2c2cccnc21 was read as HCMV antiviral -60.2, FMDV inh inactive and LASV entry inh inactive.
`CN(C)CCNC(=O)c1cc2c(s1)-c1ccccc1OC2` gave HCMV antiviral inactive, FMDV inh inactive and HCV inhibitor 25µM.
For COc1cccc2sc(N(C)c3ccccc3)nc12 the results were HCMV antiviral inactive, FMDV inh inactive, MARV entry inh inconclusive, LASV entry inh inconclusive and HCV inhibitor 25µM.
`COc1ccccc1CNC(=O)CSc1ccc(Br)cc1` gave HCMV antiviral inconclusive, FMDV inh inactive, MARV entry inh inconclusive, LASV entry inh inactive and HCV inhibitor inactive.
CCOc1ccc(NC(=O)Cn2nc(CC)n3c(cc4sccc43)c2=O)cc1 was read as HCMV antiviral inactive, FMDV inh inactive and MARV entry inh inactive.
COc1ccccc1-c1csc2ncnc(Sc3nnnn3C)c12 was read as HCMV antiviral -73.8 and FMDV inh inconclusive.
COCc1cc(=O)[nH]c(Nc2nc3ccc(C)cc3o2)n1 was read as HCMV antiviral -102.2, FMDV inh inconclusive, MARV entry inh inconclusive, LASV entry inh inconclusive and HCV inhibitor inconclusive.
Cc1ccc(C)c2c(N)c3c(nc12)CCCCC3 (tested in a mixture with another compound) was read as HCMV antiviral -70.4, FMDV inh inactive, MARV entry inh inactive, LASV entry inh inactive and HCV inhibitor inconclusive.
`Cc1cccc(N2CCN(Cc3nc(-c4cccc(Cl)c4)oc3C)CC2)n1` gave HCMV antiviral inactive, FMDV inh inactive, MARV entry inh 7.1µM, LASV entry inh inactive and HCV inhibitor inconclusive.
`CCc1nc(C)cn1S(=O)(=O)c1ccc(Cl)c(Cl)c1OC` gave HCMV antiviral -75, FMDV inh inconclusive, MARV entry inh inconclusive and LASV entry inh inactive.
Screening O=C(NCc1cccs1)c1ccc2c(=O)n3nc(Nc4ccccc4)sc3nc2c1 returned HCMV antiviral inactive, FMDV inh inactive and LASV entry inh inactive.
Screening C[N+](C)(C)CCCCCCCCCC[N+](C)(C)C returned HCMV antiviral inactive, FMDV inh inactive, MARV entry inh inactive, LASV entry inh inactive and HCV inhibitor inactive[8.37 µM].
`COc1ccc(CCNC(=O)CCc2c(C)nc3c(c(C)nn3-c3ccc(C)cc3)c2C)c(OC)c1` gave HCMV antiviral inactive, FMDV inh inactive, MARV entry inh inactive and LASV entry inh inconclusive.
Screening Cc1cc(-c2ccnc(-n3ncc(C(=O)NCC4COCCO4)c3C3CC3)n2)c(C)s1 (stereo not drawn) returned FMDV inh inactive.
CC(=O)c1cn(CC(=O)Nc2ccc(C)cc2)c2ccccc12 was read as HCMV antiviral inactive, FMDV inh inactive, MARV entry inh inactive, LASV entry inh inactive and HCV inhibitor inconclusive.
Cc1noc(-c2ccc(-c3noc(-c4ccccc4)n3)cc2)n1 was read as HCMV antiviral inactive, FMDV inh inactive and LASV entry inh inactive.
Screening CCOc1ccc(NC(=O)c2cc3c(s2)-c2ccccc2OC3)cc1 returned HCMV antiviral inactive, FMDV inh inactive and MARV entry inh inactive.
c1ccc(-c2nc3ccccc3n2C(c2ccccc2)c2nc3ccccc3[nH]2)cc1 (stereo not drawn) was read as HCMV antiviral inactive and FMDV inh inactive.
COc1ccc(S(=O)(=O)N2CCCC(C(=O)O)C2)cc1Cl (stereo not drawn) was read as HCMV antiviral inactive, FMDV inh inactive, MARV entry inh inconclusive, LASV entry inh inactive and HCV inhibitor inactive.

Assay outcomes (PubChem)
